Source: PubChem BioAssay (NCATS)
Unmarked numbers belong to inactive results. Inconclusive results are not listed. Where a call stands in place of a potency, no number is given. Calls of active or inactive are those of the source. Calls come from the whole dose curve; as a rule, active = well fitted inhibition curve with a large enough effect; inconclusive = small, poorly fitted or top-dose-only effect; inactive = flat fitted curve, though single readings scatter.

molecular target: Phospholipid hydroperoxide glutathione peroxidase GPX4 (Homo sapiens) (UniProt P36969); assay: Primary qHTS Assay for Inhibitors of Recombinant Selenoprotein Glutathione Peroxidase 4 (GPX4) (AID 1845192); conditions: recombinant GPX4, GR-coupled NADPH fluorescence, 15 min; series mostly up to 50 µM; note: nearly all actives have a fitted effect of over 65% in size
Outline: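 qHTS, GR-coupled: GPX4 200 nM + cpd 30 min RT → GSH 1 mM, NADPH 0.5 mM, GR 100 nM → CHP 0.5 mM start; fluor 340/450 at t0 and t15 min; no-enzyme wells as control.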

Phospholipid hydroperoxide glutathione peroxidase GPX4 (Homo sapiens), sequence (P36969 whole entry, looked up): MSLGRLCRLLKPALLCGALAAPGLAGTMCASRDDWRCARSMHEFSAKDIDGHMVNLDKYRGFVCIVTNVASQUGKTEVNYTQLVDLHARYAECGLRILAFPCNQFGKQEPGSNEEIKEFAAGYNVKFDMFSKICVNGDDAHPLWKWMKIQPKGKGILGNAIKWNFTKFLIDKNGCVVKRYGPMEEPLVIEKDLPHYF

Row | Structure (SMILES) | Potency
1 | CC1OC(OC2C(O)C(OC3CCC4(C)C(CCC5(C)C4CC=C4C6CC(C)(COC7OC(CO)C(O)C(O)C7O)CC(O)C6(C)CCC45C)C3(C)C)OC(C(=O)O)C2O)C(O)C(O)C1OC1OCC(O)C(O)C1O (centres undefined) | inactive
2 | C=C1C(=O)OC2C1CCC(=C)C1CC(OC(C)=O)C(=C)C12 (centres undefined) | inactive
3 | CC1=C(C(=O)O)/C(=C/CO[C@@H]2O[C@H](COC(=O)/C=C/c3ccc(O)cc3)[C@@H](O)[C@H](O)[C@H]2O)C(O)C1 (some centres undefined) | inactive
4 | Cc1nc(C)c(-c2ccc(C3CCC(CC(=O)O)CC3)cc2)nc1C(N)=O (centres undefined) | inactive
5 | Cn1cc(S(=O)(=O)c2ccc(Cl)cc2)c2cccc(N3CCNCC3)c21 | inactive
6 | CC(C)=CCC/C(C)=C/CO[C@@H]1O[C@H](CO)[C@@H](O)[C@H](O)[C@H]1O | inactive
7 | CNC(=O)c1ccccc1Nc1cc(Nc2ccc(N3CCOCC3)cc2OC)ncc1C(F)(F)F | inactive
8 | O=C(c1cc2c(cc1F)OC(c1ccc(F)cc1)(c1ccc(Cl)cc1Cl)O2)N1CCOCC1 (centres undefined) | inactive
9 | COC(=O)/C=C/C12COC(C)(C)C1C(O)C(OC(C)=O)C1(C)C2CCC2(C)C(c3ccoc3)OC(=O)C3OC321 (centres undefined) | inactive
10 | CC(C)(C)NC(=O)[C@@H](c1cccnc1)N(C(=O)c1ccco1)c1ccc(C(C)(C)C)cc1 | inactive
11 | C=C(CCC1=C(C)[C@H]2[C@H](CC3[C@@H]4CC=C5C[C@@H](O)C[C@@H](O)[C@]5(C)C4[C@H](O)C[C@@]32C)O1)CO[C@@H]1O[C@H](CO)[C@@H](O)[C@H](O)[C@H]1O (some centres undefined) | inactive
12 | CC1CCC2(C=O)C(CO)=CCCC2C1(C)CC(=O)O (centres undefined) | inactive
13 | CC1CCC23COC(=O)C2=CC(O)CC3C1(C)CCC1=CC(O)OC1=O (centres undefined) | inactive
14 | CC(=O)N1CCN(C(=O)Cc2ccc(Nc3ncc(F)c(Nc4ccc(C(=O)Nc5ccccc5Cl)cc4)n3)cc2)CC1 | inactive
15 | CCC(C)C(=O)O[C@H]1CCC=C2C=C[C@H](C)[C@H](CC[C@@H](O)C[C@@H](O)CC(=O)O)[C@H]21 (some centres undefined) | inactive
16 | Cc1cc2c(c(=O)[nH]1)OC(C(O)CC(C)C)O2 (centres undefined) | inactive
17 | O=C(O)c1cc(I)ccc1NC(=O)[C@H](Cc1ccccc1)NCc1ccccc1 | inactive
18 | CC(C)C(NC(=O)c1ccc2ccccc2n1)C(=O)NC(CC(=O)O)C(=O)COc1c(F)cccc1F (centres undefined) | inactive
19 | CC/C=C\CC1C(=O)C=CC1(CCCCCCCC(=O)O)OC(C)=O (centres undefined) | inactive
20 | CCC(O)C(C)C1CCC(C(C)C(=O)O)O1 (centres undefined) | inactive
21 | C=C1CCC2C(C)(C)C(O)CCC2(C)C1CCC(C)CCO (centres undefined) | inactive
22 | COc1c(/C=C/C(C)(C)O)ccc2c1C(=O)OCc1cc(C)cc(O)c1O2 | inactive
23 | CC(=O)OC1/C(C)=C/C(=O)C(OC(C)=O)C(C)(C)/C=C/C(C)C(=O)C2(OC(C)=O)CC(C)C(OC(=O)c3ccccc3)C12 (centres undefined) | inactive
24 | CCOCCOC(=O)/C=C/c1ccc(OC)cc1 | inactive
25 | CC1=CC(=O)C2C(C)(C)CCC[C@]2(C)[C@H]1CO (some centres undefined) | inactive
26 | CC[C@]1(O)CC2CN(CCc3c([nH]c4ccccc34)[C@@](C(=O)OC)(c3cc4c(cc3OC)N(C)[C@H]3[C@@](O)(C(=O)OC)[C@H](OC(C)=O)[C@]5(CC)C=CCN6CC[C@]43[C@@H]65)C2)C1 (some centres undefined) | inactive
27 | CO[C@H]1/C=C/C=C/C=C/C[C@H](OC(=O)[C@@H](C)NC(=O)C2CCCCC2)[C@H](C)[C@@H](O)/C(C)=C/CCc2cc(O)cc(c2)NC(=O)C1 | inactive

molecular target: Luciferin 4-monooxygenase (Photinus pyralis) (UniProt P08659); assay: Primary firefly luciferase (FLuc) qHTS assay for identification of artifact compounds. (AID 1845220); conditions: purified firefly luciferase, luminescence, 5 min; series mostly up to 54.1 µM; note: nearly all actives have a fitted effect of over 60% in size
Outline: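 In this counter-screen for luciferase artifacts, test compounds met substrate (10 uM each luciferin and ATP) before 10 nM enzyme started the reaction. Light output was measured 5 min later.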

Row | Structure (SMILES) | Potency | activity change, negative = inhibition | outcome
28 | CC(C)CC(=O)O[C@@H]1OC=C(CO[C@@H]2O[C@H](CO)[C@@H](O)[C@H](O)[C@H]2O)[C@H]2[C@@H]3O[C@H]3[C@@](O)(CO)[C@@H]12 | inactive |  | 
29 | C/C=C/C=C/C=C/C(=O)OC1C=C(C=O)C(O)(C(=O)O)C2(C)CCCC(C)(C)C12 (centres undefined) | inactive |  | 
30 | CC(CCC1(O)OC2CC3C4CCC5CC(O[C@@H]6O[C@H](CO)[C@@H](O)[C@H](O)[C@H]6O[C@@H]6O[C@@H](C)[C@H](O)[C@@H](O)[C@H]6O)C(O)CC5(C)C4CCC3(C)C2C1C)CO[C@@H]1O[C@H](CO)[C@@H](O)[C@H](O)[C@H]1O (some centres undefined) |  | -2.32% [at 11.6 µM] | 
31 | Cc1nc(Nc2n[nH]c3c2CN(C(=O)NC(CN(C)C)c2ccccc2)C3(C)C)c2sccc2n1 (centres undefined) | inactive |  | 
32 | CC(=O)OCC1(O)CCC2C(COC3OC(CO)C(O)C(O)C3OC(=O)/C=C/c3ccc(O)cc3)=COC(OC(=O)CC(C)C)C21 (centres undefined) | inactive |  | 
33 | CC1=CC(=O)[C@H]2C(C)(C)CCC[C@]2(C)[C@@]1(O)CO | inactive |  | 
34 | CC1CCC2C(C)(C)[C@@H](O)CC[C@]2(C)C12Cc1c(O)cc3c(c1O2)CN(C(CCC(=O)O)C(=O)O)C3=O (some centres undefined) | inactive |  | 
35 | CCCC(=O)NCCc1csc(-c2ccc(Cl)cc2)n1 | inactive |  | 
36 | C[C@@H]1CCC/C=C/[C@H]2CC(=O)C[C@@H]2[C@@H](O)/C=C/C(=O)O1 | inactive |  | 
37 | CC1(C)CCC2(C(=O)OC3OCC(O)C(O)C3O)CCC3(C)C(=CCC4C5(C)CC(O)C(OC6OC(COC7OCC(O)C(O)C7O)C(O)C(O)C6O)C(C)(C)C5CCC43C)C2C1 (centres undefined) |  |  | inactive [at 11.6 µM]
38 | CC(C)=CC/C=C(\C)[C@H]1CC[C@]2(C)[C@@H]1[C@H](O)C[C@@H]1[C@@]3(C)CC[C@H](O)C(C)(C)[C@@H]3[C@@H](O[C@@H]3O[C@H](CO)[C@@H](O)[C@H](O)[C@H]3O)C[C@]12C | inactive |  | 
39 | CC1OC(OC2C(O)C(OC3CCC4(C)C(CCC5(C)C4CC=C4C6CC(C)(COC7OC(CO)C(O)C(O)C7O)CC(O)C6(C)CCC45C)C3(C)C)OC(C(=O)O)C2O)C(O)C(O)C1OC1OCC(O)C(O)C1O (centres undefined) |  | 0.0325% [at 11.6 µM] | 
40 | C=C1C(=O)OC2C1CCC(=C)C1CC(OC(C)=O)C(=C)C12 (centres undefined) | inactive |  | 
41 | CC1=C(C(=O)O)/C(=C/CO[C@@H]2O[C@H](COC(=O)/C=C/c3ccc(O)cc3)[C@@H](O)[C@H](O)[C@H]2O)C(O)C1 (some centres undefined) | inactive |  | 
42 | Cc1nc(C)c(-c2ccc(C3CCC(CC(=O)O)CC3)cc2)nc1C(N)=O (centres undefined) | inactive |  | 
43 | Cn1cc(S(=O)(=O)c2ccc(Cl)cc2)c2cccc(N3CCNCC3)c21 | inactive |  | 
44 | CC(C)=CCC/C(C)=C/CO[C@@H]1O[C@H](CO)[C@@H](O)[C@H](O)[C@H]1O | inactive |  | 
45 | CNC(=O)c1ccccc1Nc1cc(Nc2ccc(N3CCOCC3)cc2OC)ncc1C(F)(F)F | inactive |  | 
46 | O=C(c1cc2c(cc1F)OC(c1ccc(F)cc1)(c1ccc(Cl)cc1Cl)O2)N1CCOCC1 (centres undefined) | inactive |  | 

Row | Structure (SMILES) | Potency | activity change, negative = inhibition | outcome
47 | COC(=O)/C=C/C12COC(C)(C)C1C(O)C(OC(C)=O)C1(C)C2CCC2(C)C(c3ccoc3)OC(=O)C3OC321 (centres undefined) | inactive |  | 
48 | CC(C)(C)NC(=O)[C@@H](c1cccnc1)N(C(=O)c1ccco1)c1ccc(C(C)(C)C)cc1 | inactive |  | 
49 | C=C(CCC1=C(C)[C@H]2[C@H](CC3[C@@H]4CC=C5C[C@@H](O)C[C@@H](O)[C@]5(C)C4[C@H](O)C[C@@]32C)O1)CO[C@@H]1O[C@H](CO)[C@@H](O)[C@H](O)[C@H]1O (some centres undefined) | inactive |  | 
50 | CC1CCC2(C=O)C(CO)=CCCC2C1(C)CC(=O)O (centres undefined) | inactive |  | 
51 | CC1CCC23COC(=O)C2=CC(O)CC3C1(C)CCC1=CC(O)OC1=O (centres undefined) | inactive |  | 
52 | CC(=O)N1CCN(C(=O)Cc2ccc(Nc3ncc(F)c(Nc4ccc(C(=O)Nc5ccccc5Cl)cc4)n3)cc2)CC1 | inactive |  | 
53 | CCC(C)C(=O)O[C@H]1CCC=C2C=C[C@H](C)[C@H](CC[C@@H](O)C[C@@H](O)CC(=O)O)[C@H]21 (some centres undefined) | inactive |  | 
54 | Cc1cc2c(c(=O)[nH]1)OC(C(O)CC(C)C)O2 (centres undefined) | inactive |  | 
55 | O=C(O)c1cc(I)ccc1NC(=O)[C@H](Cc1ccccc1)NCc1ccccc1 | inactive |  | 
56 | CC(C)C(NC(=O)c1ccc2ccccc2n1)C(=O)NC(CC(=O)O)C(=O)COc1c(F)cccc1F (centres undefined) | inactive |  | 
57 | CC/C=C\CC1C(=O)C=CC1(CCCCCCCC(=O)O)OC(C)=O (centres undefined) | inactive |  | 
58 | CCC(O)C(C)C1CCC(C(C)C(=O)O)O1 (centres undefined) | inactive |  | 
59 | C=C1CCC2C(C)(C)C(O)CCC2(C)C1CCC(C)CCO (centres undefined) | inactive |  | 
60 | COc1c(/C=C/C(C)(C)O)ccc2c1C(=O)OCc1cc(C)cc(O)c1O2 | inactive |  | 
61 | CC(=O)OC1/C(C)=C/C(=O)C(OC(C)=O)C(C)(C)/C=C/C(C)C(=O)C2(OC(C)=O)CC(C)C(OC(=O)c3ccccc3)C12 (centres undefined) | inactive |  | 
62 | CC1=CC(=O)C2C(C)(C)CCC[C@]2(C)[C@H]1CO (some centres undefined) | inactive |  | 
63 | CC[C@]1(O)CC2CN(CCc3c([nH]c4ccccc34)[C@@](C(=O)OC)(c3cc4c(cc3OC)N(C)[C@H]3[C@@](O)(C(=O)OC)[C@H](OC(C)=O)[C@]5(CC)C=CCN6CC[C@]43[C@@H]65)C2)C1 (some centres undefined) | inactive |  | 
64 | CO[C@H]1/C=C/C=C/C=C/C[C@H](OC(=O)[C@@H](C)NC(=O)C2CCCCC2)[C@H](C)[C@@H](O)/C(C)=C/CCc2cc(O)cc(c2)NC(=O)C1 | inactive |  | 
